Results on 15 compounds are retold here after PubChem BioAssay (NCATS).

Inconclusive results are not listed. Activity calls are given as the source filed them. Calls come from the whole dose curve; as a rule, active = well fitted inhibition curve with a large enough effect; inconclusive = small, poorly fitted or top-dose-only effect; inactive = flat fitted curve, though single readings scatter.

Common to all, as to assay: qHTS profiling for inhibitors of Plasmodium falciparum proliferation (AID 504749); note: nearly all actives have a fitted effect of over 60% in size
What all share (conditions): P. falciparum in erythrocytes, SYBR Green DNA, 72 h; series mostly up to 28.7 µM

Assay [1] concerns AA1029. A digest of the protocol:
(§1)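 Each compound contacts P. falciparum-infected red blood cells for 72 h at 37 C; lysis buffer (Tris, EDTA, saponin, Triton X, SYBR Green I) is added and fluorescence measured next morning; values normalized to controls.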

The subject of assay [2] is AS120. A digest of the protocol: as §1
The test system of assay [3] is ATS95. A digest of the protocol:
as §1

Assay [4] has as its system CP194. A digest of the protocol:
as §1

The subject of assay [5] is CP247. In a few lines:
as §1

Assay [6] deals with CP266. In a few lines: as §1
Assay [7] relates to CP297. A digest of the protocol:
as §1

Assay [8] has as its system DFO2036. A digest of the protocol:
as §1

The subject of assay [9] is DIV14. In a few lines:
as §1

The test system of assay [10] is DIV30. In a few lines: as §1
Assay [11] has as its system Dd2. In a few lines:
as §1

The subject of assay [12] is GB4. A digest of the protocol: as §1
The subject of assay [13] is ICS. A digest of the protocol: as §1
Assay [14] relates to P93_24. In a few lines:
as §1

Assay [15] deals with P94_40. In a few lines:
as §1

For assay [16], the system named is PAD. In a few lines:
as §1

For assay [17], the system named is PC26. In a few lines:
as §1

Assay [18] concerns SC27B. In a few lines: as §1
For assay [19], the system named is TAB165. In a few lines:
as §1

Assay [20] concerns CP260. In a few lines: as §1
Potency is the fitted concentration of half-maximal effect.

As for `C=C1CC2C(CC[C@]3(C)C(=O)CCC23)[C@]2(C)C=CC(=O)C=C12` (some centres not stated), the Potency result in assay [1], in assay [2], in assay [3], in assay [4], in assay [5] and in assay [6] was “inactive” throughout. The Potency result in assay [7], in assay [8], in assay [9], in assay [10], in assay [11] and in assay [12] was “inactive” throughout. The Potency result in [13], in assay [14], in [15], in assay [16], in assay [17] and in assay [18] was “inactive” throughout. Also, in [19], the Potency result is “inactive”.

As to `O=[N+]([O-])OC1CO[C@H]2C(O[N+](=O)[O-])COC12` (some centres not stated), the Potency entry in assay [1], in assay [2], in [3], in [4], in [5] and in assay [20] was “inactive” each time. Also, the Potency result in [6], in [7], in assay [8], in assay [9], in assay [10] and in assay [11] was “inactive” each time. Besides, the Potency entry in assay [12], in [13], in [14], in assay [15], in [16] and in assay [17] was “inactive” each time. Moreover, the Potency result in [18] and in [19] was “inactive” each time.

As for `CC(=O)O[C@H]1C[C@H](O[C@H]2[C@@H](O)CC(O[C@H]3[C@@H](O)C[C@H](O[C@H]4CC[C@@]5(C)[C@H](CC[C@@H]6[C@@H]5CC[C@]5(C)[C@@H](C7=CC(=O)OC7)CC[C@]65O)C4)O[C@@H]3C)O[C@@H]2C)O[C@H](C)[C@H]1O[C@@H]1O[C@H](CO)[C@@H](O)[C@H](O)[C@H]1O` (some centres not stated), the Potency entry in assay [1], in [2], in assay [3], in assay [4], in [5] and in assay [20] was “inactive” in each case. Besides, the Potency entry in assay [6], in assay [7], in assay [8], in assay [10], in [11] and in assay [12] was “inactive” each time. In addition, the Potency entry in [13], in [14], in assay [15], in assay [16], in assay [18] and in assay [19] was “inactive” throughout.

As for `C#CC1(O)C=CC2C3CCC4=CC(=O)CCC4C3CCC21CC` (configuration not stated), the Potency result in assay [2] and in [11] was “inactive” in each case. In addition, the Potency in assay [5] is 6.31 µM (active); in assay [9] it was 6.75 µM (active); in [17], 6.75 µM (active).

Consider `C[C@@H](N)[C@@H](O)c1ccc(O)c(O)c1`, for which the Potency result in assay [1], in assay [2], in assay [3], in assay [4], in assay [5] and in assay [20] was “inactive” throughout. For the same compound, the Potency entry in [6], in [7], in assay [8], in assay [9], in assay [10] and in [11] was “inactive” throughout. For the same compound, the Potency entry in [12], in [13], in assay [14], in assay [15], in assay [16] and in assay [17] was “inactive” in each case. Besides, the Potency entry in [18] and in assay [19] was “inactive” throughout.

For the compound `C[C@]12CC[C@H]3[C@@H](CC[C@@]45O[C@@H]4C(=O)C(C#N)C[C@]35C)[C@@H]1CC[C@@H]2O` (some centres not stated), the Potency result in assay [5], in assay [20], in assay [6], in assay [7], in [9] and in assay [10] was “inactive” each time. For the same compound, the Potency result in assay [11], in [15], in [16] and in assay [17] was “inactive” in each case.

With `CC1CC[C@@]2(NC1)OC1CC3C4CC[C@@H]5CC(O)CC[C@@]5(C)C4CC[C@]3(C)C1C2C` (some centres not stated), the Potency entry in assay [1], in assay [3], in assay [4], in [6], in [7] and in [8] was “inactive” each time. The Potency in assay [13] is 10 µM (active).

Turning to `O=C1CC2OCC=C3CN4CC[C@]56c7ccccc7N1C5C2[C@H]3C[C@H]46` (some centres not stated), the Potency in [1] was 10 µM (active); in assay [20], 11.2 µM (active); in [11] it was 11.2 µM (active). Moreover, the Potency result in assay [5], in assay [13] and in assay [17] was “inactive” in each case.

For `CC(Cc1ccccc1)N(C)C` (configuration not stated), the Potency entry in [1], in [2], in assay [3], in assay [4], in [5] and in assay [20] was “inactive” throughout. Besides, the Potency result in [6], in assay [7], in assay [8], in assay [9], in assay [10] and in [11] was “inactive” throughout. The Potency result in assay [13], in [14], in assay [15], in [16], in [17] and in assay [18] was “inactive” in each case. In [19], the Potency result was “inactive”.

Consider `C#CCN1CC(=O)N(COC(=O)[C@@H]2[C@@H](C=C(C)C)C2(C)C)C1=O`, for which the Potency result in assay [1], in assay [2], in assay [3], in assay [4], in assay [5] and in assay [20] was “inactive” throughout. Further, the Potency entry in assay [8], in assay [9], in [10], in assay [11], in [12] and in assay [13] was “inactive” throughout. The Potency entry in [14], in assay [15], in assay [16], in assay [17], in [18] and in assay [19] was “inactive” in each case.

Take `CCN(CC)C(=O)N[C@@H]1C=C2c3cccc4[nH]cc(c34)C[C@H]2N(C)C1`: the Potency was 12.6 µM (active) in assay [2]; 13.5 µM (active) in [9]; 8.49 µM (active) in assay [10]; 14.1 µM (active) in assay [11]; 8.49 µM (active) in assay [12]; 8.91 µM (active) in assay [13]. For the same compound, the Potency is 7.94 µM (active) in assay [14], 8.91 µM (active) in assay [15], 12 µM (active) in assay [17] and 12.6 µM (active) in assay [19]. The Potency result in assay [6] and in assay [8] was “inactive” in each case.

For `NC(Cc1ccc(Oc2cc(I)c(O)c(I)c2)c(I)c1)C(=O)O` (configuration not stated), the Potency entry in assay [1], in assay [2], in assay [3], in assay [4], in assay [20] and in assay [6] was “inactive” each time. For the same compound, the Potency result in assay [7], in [9], in [10], in assay [11], in assay [12] and in assay [13] was “inactive” each time. Besides, the Potency result in [14], in assay [16], in [17], in assay [18] and in assay [19] was “inactive” each time.

Regarding `CC(C)CCC(=O)OC1CCC2C3CCC4=CC(=O)CC[C@]4(C)C3CC[C@]12C` (some centres not stated), the Potency entry in assay [4], in assay [6], in assay [7], in [9], in assay [10] and in assay [12] was “inactive” in each case. Besides, the Potency was 11.2 µM (active) in [20] and 7.94 µM (active) in assay [13].

Turning to `O=C1CC2OCC=C3CN4CCC56c7ccccc7N1C5[C@H]2[C@H]3C[C@H]46` (some centres not stated) (tested in a mixture with another compound), the Potency result in assay [3], in [5], in assay [6], in assay [7], in [8] and in assay [14] was “inactive” in each case. Moreover, the Potency result in assay [15], in assay [18] and in [19] was “inactive” in each case.

`C=CC[C@]1(O)CCC2C3CCC4=CCCCC4C3CCC21C` (some centres not stated): the Potency result in [1], in assay [2], in assay [4], in [5], in assay [20] and in assay [7] was “inactive” throughout. Also, the Potency result in assay [8], in [10], in [12], in [14], in assay [16] and in [17] was “inactive” in each case. The Potency result in [18] and in [19] was “inactive” throughout.
